# DT40 TDP1 CPT: qHTS for Inhibitors of human tyrosyl-DNA phosphodiesterase 1 (TDP1): qHTS in cells in presence of CPT | chicken DT40 Tdp1-/-;hTDP1 cells + 20 nM CPT, ATP luminescence, 48 h | Potency, µM (top dose mostly 46.2 µM), for the others: at the highest dose activity change, negative = growth inhibition, hits mostly inhibitors | 12% of 420,000 active; further: potency means the concentration at half of the fitted maximal effect; on the % scale 0 is the no-effect control and ±100 the full control effect; nearly all actives have a fitted effect of over 55% in size
#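 Cell growth measured by CellTiter-Glo luminescence after a minimum 48 h, 37 C compound exposure with 20 nM CPT in Tdp1-knockout DT40 cells stably expressing hTDP1, seeded 400/well; qHTS titration format.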
# IL1B secr inh: qHTS for Inhibitors of Inflammasome Signaling: IL-1-beta AlphaLISA Primary Screen. THP-1 LPS/ATP IL-1B secretion, AlphaLISA, 16 h; stronger effect = lower value. activity change, % at 57.5 µM. 4.7% of 360,000 active; in the data active means activity change below about -50%; inconclusive means mostly about -30% to -49%; further: on the % scale 0 is the no-effect control and ±100 the full control effect
#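 THP-1 cells pretreated 1 hr with compounds (up to 57.5 uM final), then stimulated with LPS (250 ng/mL final) plus ATP (1.25 mM final); secreted IL-1B measured by AlphaLISA after 16 hr, decreased signal indicating inhibition.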
# SW480 rerep: A quantitative high throughput screen for small molecules that induce DNA re-replication in SW480 colon adenocarcinoma cells. Potency, µM (series often up to 46.1 µM), without a hit: at the top dose re-replication activation, actives largely listed as activators. AID 624297, 2012. SW480 DNA re-replication, Hoechst DNA content imaging, 48 h. 1.8% of 340,000 active; further: potency means the concentration at half of the fitted maximal effect; % of control where 0% means no effect; nearly all actives have a fitted effect of over 55% in size
#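 SW480 cells exposed to compounds for 48 hr at 37 C, 5% CO2, then Hoechst-stained 40 min. Nuclear DNA content imaged by fluorescence scanning (405 nm excitation, 500-530 nm emission); re-replication scored as increased high-intensity nuclei.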
# Chronic BCR inh: qHTS Assay to Find Inhibitors of Chronic Active B-Cell Receptor Signaling; ABC-DLBCL IkBa-CBG/CBR reporter, luminescence ratio, 4 h; Potency, µM (top dose mostly 46.1 µM), without a hit: at the highest dose activity change, negative = inhibition, hits mostly inhibitors; 0.05% of 340,000 active; AID 493014, 2011; active means well fitted inhibition curve with a large enough effect in the signal ratio, with a control signal flat, not every such curve was filed as active; inconclusive means small, poorly fitted or top-dose-only effect, or effect the other way, or a change in a side signal; the % refers to the signal ratio;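 further: potency means the concentration at half of the fitted maximal effect; plate controls were basal doxycycline-induced cells for no effect and cells given 10 µM MG132 for full effect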
#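 Compounds up to 46 uM were incubated four hours with TMD8 cells whose green CBG68 luciferase is fused to IkappaBalpha; red CBR luminescence normalised the signal, and concentration-effect curves were fitted to fusion, red and ratio data.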
# MCF10A rerep: A quantitative high throughput screen for small molecules that induce DNA re-replication in MCF 10a normal breast cells. MCF 10A DNA re-replication, Hoechst nuclear intensity, 48 h. Potency, µM (highest dose often 46.1 µM), for the others: at the highest dose activity, positive = re-replication, actives largely listed as activators. 2.9% of 350,000 active. AID 624296, 2012; further: potency means the concentration at half of the fitted maximal effect; % of control where 0% means no effect; nearly all actives have a fitted effect of over 50% in size
# DT40 TDP1 no CPT: qHTS for Inhibitors of human tyrosyl-DNA phosphodiesterase 1 (TDP1): qHTS in cells in absence of CPT | 15% of 420,000 active | Potency, µM (titrated, usually from 46.2 µM), for inactives: at the highest dose activity change, negative = growth inhibition, usual class: inhibitors | DT40 Tdp1-/- hTDP1 cells, no CPT, ATP luminescence, 48 h; further: potency means the concentration at half of the fitted maximal effect; on the % scale 0 is the no-effect control and ±100 the full control effect; nearly all actives have a fitted effect of over 55% in size
#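 Compound effects on proliferation are scored in DT40 Tdp1-/-;hTDP1 cells in the absence of CPT. ATP levels (CellTiter-Glo luminescence) are recorded after a ≥48 hr, 37 °C incubation.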
# * marks the source's active call; other numbers are inactive results; i = inactive; u = inconclusive; x = no result given; [ ] = remark or other dose. An excerpt weighted towards active compounds, which were near 19% of everything screened. Unless noted, the call rests on the fitted dose curve; in most records, active means well fitted curve in the direction sought with a large enough effect; inconclusive means small, poorly fitted or top-dose-only effect, or another doubt; inactive means no such curve, though single readings can be large; an effect the other way counts as inactive or inconclusive.
SMILES,DT40 TDP1 CPT,IL1B secr inh,SW480 rerep,Chronic BCR inh,MCF10A rerep,DT40 TDP1 no CPT
OC1CCN(c2cc(-c3ccccc3)nc3cc(-c4ccc(F)cc4)nn23)CC1,15%,-8,1%,u,16%,u
CC1(C)CC(NNCCC#N)=CC(=[N+]2CCCC2)C1,u,15,2%,9%,u,u
CCCc1c(-c2ccc(Cl)cc2)ncn1Cc1ccccc1OC,12µM*,-1,x,x,x,21µM*
Cc1ccc(C(C)C)c(OCc2ccc(-c3nnco3)cc2)c1,16µM*,-25,9%,1%,23µM*,21µM*
COc1ccc(-c2c[n+](CC(=O)N3c4ccccc4Sc4ccccc43)c3n2CCC3)cc1,2.3µM*,-62*,-3%,-33%,u,2.1µM*
Cc1csc(NC(=O)Cc2ccc(F)cc2)n1,9%,-3,1%,0%,u,-6%
CCOCCCNC(=O)CN1C(=O)CCn2nc(-c3cccn3C)cc21,8%,x,x,x,x,7%
COc1ccc(NS(=O)(=O)c2cccc(C(=O)NNC(=O)c3ccc(NC(C)=O)cc3)c2)cc1,14%,-5,-6%,-2%,-1%,0%
CCOc1ccc2[nH]c(=O)c(CN(Cc3ccco3)C(=O)c3cccc(F)c3)cc2c1,u,2,2%,-1%,-3%,23µM*
CCN(CC(=O)NCc1ccc(Cl)cc1)C(=O)COc1ccc(Cl)cc1Br,-24%,-10,-1%,5%,22%,-21%
O=C(CSc1ccc([N+](=O)[O-])cc1)Nc1cccc(S(=O)(=O)N2CCOCC2)c1,-1%,-68*,-4%,-7%,5%,-5%
COCC(=O)Nc1ccc(S(=O)(=O)NCC2CCCO2)cc1 (centres undefined),6%,22,-2%,7%,4%,-3%
COc1cc(C2c3c(-c4ccccc4O)n[nH]c3C(=O)N2Cc2ccncc2)ccc1O (centres undefined),-6%,x,x,x,x,-7%
Cc1cc(C)cc(NC(=O)CN2CCc3cc4c(cc3C2C)OCCCO4)c1 (centres undefined),u,-12,-2%,1%,18%,u
Cc1c(Cl)cccc1-c1ccc(C(=O)N2CCN(c3ccc([N+](=O)[O-])cc3)CC2)o1,u,-30,0%,-2%,7%,26µM*
CC1=NN(c2ccccc2)C(=O)/C1=C\c1cc(C)n(-c2ccccc2)c1C,u,i,2%,-2%,14%,23µM*
CCCC(=O)Oc1ccccc1C1SCc2cc(C)c(C)cc2CS1,18µM*,-22,14%,u,u,26µM*
COc1ccc2[nH]c(=O)c(CN(Cc3ccco3)C(=O)c3ccccc3)cc2c1,u,-17,u,-1%,u,-13%
COC(=O)c1cc(CNC(=O)c2ccccc2F)cc(NC(=O)c2ccccc2OC)c1,-17%[9.04 µM],x,x,x,x,23µM*
Cc1ccc2c(c1)C(=O)C(=O)N2CCCOc1ccccc1C,3.3µM*,u,30%,-4%,u,2.9µM*
COC(=O)C1CCN(C(=O)CN2C(=O)NC(CC(C)C)C2=O)CC1 (centres undefined),1%,-11,-11%,u,-5%,-6%
CCOc1cc(C)c(S(=O)(=O)Nc2ccc(Cl)cn2)cc1C,u,-2,16%,5%,23µM*,-8%
Cc1cc(N(C)C)cc(C)c1C=O,-7%,x,x,x,x,0%
Cc1ccc(COc2ccc(-c3nnco3)cc2)cc1,-1%,u,-1%,3%,-3%,-4%
CC(C)(C)n1nnnc1C(c1ccccc1)N1CCN(C/C=C/c2ccccc2)CC1 (centres undefined),u,-8,x,x,x,u
SMILES,DT40 TDP1 CPT,IL1B secr inh,SW480 rerep,Chronic BCR inh,MCF10A rerep,DT40 TDP1 no CPT
CC(C)(C#N)NC(=O)C1CCCN1S(=O)(=O)c1ccc2ccccc2c1 (centres undefined),23µM*,23,23µM*,-21%,u,u
Cc1ccc(NC(=O)C2(C)CCN2C(=O)C2(c3ccc(Cl)cc3)CC2)cc1 (centres undefined),15µM*,16,x,x,x,18µM*
CCc1cccc(NC(=O)Nc2csc3c2CCCC3)c1,21µM*,x,x,x,x,23µM*
C=CCCC(=O)N1C[C@H]2CCN(C)[C@H]2C[C@H]1c1ccc(Br)cc1,-19%,-26,x,x,x,-7%
COc1ccc(C(C)NC(=O)c2cccc([N+](=O)[O-])c2)cc1OC (centres undefined),-4%,-5,7%,-8%,-1%,0%
CCCCCCCCCCCCCCCC(=O)OC(C)C,-1%,x,-2%,x,-2%,-3%
CCOC(=O)c1cccc(NC(=O)N2Cc3ccccc3Oc3ncccc32)c1,-1%,x,x,x,x,-9%
Cc1cccc(-n2c(=S)[nH]c3sc4c(c3c2=O)CCc2ccccc2-4)c1,9.2µM*,0,2%,9%,-21%,6.5µM*
CC(=O)C[C@H](c1ccc([N+](=O)[O-])cc1)c1c(O)c2ccccc2oc1=O,x,x,-5%[20.6 µM],x,-1%[20.6 µM],x
CC1CCN(S(=O)(=O)c2cccc(C(=O)Nc3ccccc3)c2)CC1,-4%,-54*,-1%,9%,14%,u
CS(=O)(=O)Nc1ccc2c(c1)[C@H]1C[C@H](CC(=O)NCc3cccc(F)c3)O[C@@H](CO)[C@H]1O2,-18%,-14,x,x,x,-27%
CCOC(=O)N1CCc2c(sc3c2C(=O)NC(c2ccccc2)N3)C1 (centres undefined),6.5µM*,0,9.2µM*,0%,u,3.3µM*
CCCc1c(C)nc(N2CCN(c3ccc(F)cc3)CC2)[nH]c1=O,u,8,2%,2%,1%,u
CC1=C(C)Cc2c(OC(=O)c3ccccc3)ccc(OC(=O)c3ccccc3)c2C1,x,x,x,-1%,x,x
Cc1cc(C)n(-c2nc3ccccc3nc2N2CCN(S(=O)(=O)c3ccc4ccccc4c3)CC2)n1,u,-13,u,-2%,18%,14µM*
CNC(=O)/C(C#N)=c1\s/c(=C/C(=O)OC)c(=O)n1-c1ccccc1,u,3,1%,-4%,22%,-30%
CC(C)CN1CCC(=O)N([C@H](COc2ccccc2)c2ccccc2)CC1,u,-8,-1%,1%,15%,22µM*

# Screening data deposited in PubChem BioAssay by National Center for Advancing Translational Sciences (NCATS).
